Assay results taken from PubChem BioAssay AID1508600 (Functional Genomics Laboratory (NCATS/FGL), 2020).
Among all 53,000 sequences or so, about 3,700 (7%) were called active.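 The calls were made as follows: active = gene knockdowns whose robust z-score for IL-1 alpha signal is at least 2 or at most -2, so actives lie on both sides; inactive = the rest.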 The sample as a whole holds a higher share of actives than the screen did.

assay: Components of the Cytosolic LPS Sensing Pathway: Gene Identification via Genome-wide siRNA Screen; settings: RAW264.7 macrophages, IL-1a HTRF, actives lie on both sides, screened at 100 nM (by protocol), cells primed 5 h with Pam3CSK4 first;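 also: robust z of the log signal after scaling to non-targeting control siRNA wells of the plate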
Method in brief: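 Knockdown: 100 nM siRNA, 48h, RAW264.7. Stimulation: Pam3CSK4 5 h, then LipidA via TransIT-TKO 24 h. Output: supernatant IL-1a HTRF, negative-control-normalized, log robust z-score; viability by CellTiter-Glo.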

z-score, inactive:
GGCAAAUGUGGCCGUGUUUTT against Ccne1 0.175
GGUUCACAAUGGAUUAUGATT against Lrrc25 -1.68
GGUUCUCAUCAUUUCAACUTT against Sh3bgrl -1.61
GGCACAUGAUCCUUAAUUUTT against Pfkfb3 0.0397
CCUUCUUGUGGGAGUGAAATT against Chodl -0.0597
GGUCAGGUUGAGGACAUAATT against Vwa1 1.28
GGAUCCUGAAACAGUUCAATT against Atm -0.218
GCACGUACCUGAUAGUCCUTT against Daglb -0.976
GGUACAAUGAAAGUCUCACTT against Cnot6 -0.0743
GCCAUUCUUUGAAAAGAGGTT against Ak8 -1.77
GGUCAAGUAUCUGAGAAAATT against Selenoh 0.154
GCUGUCCUACUGAGCUUGCTT against Gdpgp1 -0.0224
GGAUCUUAGCAUGUCAACATT against Zfp330 -1.29
GGAGACUAUCCUCAUUAUUTT against Smarca4 0.36
CGCAUAUCUAGAAUGGUUATT against 2810021J22Rik 1.74
GUCACUGAUACUCAAUAAATT against Vmn1r172 -1.45
GCCAAAGUCUUGCUAUGUGTT against Uba7 -0.481
GGAGUUGUAGUGAGGGUCATT against Fcgbp -0.971
GGUCCAAAGAAAGACCCAUTT against Cypt4 -0.131
GGUGGAGAGUGAACAACAATT against Tpr -1.25
CGGAUUGUAAAGAACUGCATT against Sfrp1 -0.0934
GGACAAGAAGGCAAAUUAGTT against Arhgap9 0.366
GGGCUCGUUAAUCUUUUACTT against Nop10 0.753
GCUAAAAUAUUAGGGAAGCTT against Timm29 0.429
GGCUGGAUUAUUUUUUCUUTT against Usp4 0.921
GGGUGCUUACAGAAUAUCUTT against Ms4a19 1.07
GGACUUAUCUCAUCCAAGATT against Gm9946 0.39
GGCAUAUGUUGAAACUAUUTT against Sel1l3 1.29
GGAGAAGAGUUAUUGGAUATT against Dnajb4 0.901
GGAAGUUUUGUUCCUGCAUTT against Nars2 -0.0244
GCUUCCAAGAUGGAACUACTT against Psmb10 0.657
GGCAGAGUUUGAAAAGAUCTT against Parp16 -1.42
GCCCAUUAUGAAACUGAAGTT against Nfatc3 1.45
GGAAGUAUUUGAUCAUGGATT against Smarca5 -0.465
CGACCAUCUUUACUUUAUCTT against Cilk1 1.61
GGAGAAAGCUUACUGCCUUTT against Lrrc6 -0.959
GGCUGUCACUUUAUAGGCATT against Wrnip1 -0.862
GGUCCAGCUCAUGAAACUUTT against Sik1 0.147
GGGAUCAGAACAAGUAUAATT against Klc1 0.257
GGAAGUUUUUGAGAAUGGGTT against Ppp3cc -0.38
GGUAUAAGUUGGCAAGAUCTT against Cry2 0.849
GGGUGUCUUUCCUGUGUGATT against Pkmyt1 -0.804
GGUGGCUAUAACAGAGCCUTT against Rdh18-ps 0.173
GGAAACUAAUUUCAAGCCUTT against Hat1 1.19
GGUGCUAAAGUCAAAAAACTT against Fras1 0.218

z-score, active:
GCUCGAUUGACCUCAUUCATT against Rhbdf2 -2.45
GGCUUUAUAUGAAACUCCUTT against Acrv1 -2.01
ACCUUUGUCCUUUUGUUGUTT against Defb15 2.01
GGACUGGUGGACAUAUGAATT against Os9 2.81
GGUUUUGUGGGAAGAGUCATT against Ccdc163 -2.99
GCCACUUCCUGGAUAAGGATT against Ftl2-ps -2.88
GGAGAUGUUGGACUUCAUGTT against Nxnl2 -2.42
GGCAUGACAUGUAGAUGGCTT against Aldh3b3 2.17
CCUACCUUCAUUCGCUUCGTT against Cpz 2.61
